What all share (assay type): functional
For experiment [1], the target named is Solute carrier family 2, facilitated glucose transporter member 1 (Homo sapiens) (UniProt P11166). In words: ST_JUDE_LEISH: Cytotoxicity at 2uM final concentration against transgenic Leishmania Mexicana promastigotes LmGLUT1 that are glucose transport deficient and complemented with the human glucose transporter GLUT1. Activity is measured by DNA content using SYBR green in vitro.

Experiment [2] concerns the target Hexose transporter 1 (Plasmodium falciparum) (UniProt O97467). Nature of the experiment: ST_JUDE_LEISH: Cytotoxicity at 2uM final concentration against transgenic Leishmania Mexicana promastigotes LmPfHT that are glucose transport deficient and complemented with the Plasmodium falciparum hexose transporter. Activity is measured by DNA content using SYBR green in vitro.

For experiment [3], the target named is Glucose transporter (Leishmania mexicana) (UniProt O61059). In words: ST_JUDE_LEISH: Cytotoxicity at 2uM final concentration against transgenic Leishmania Mexicana promastigotes LmGT2 that are glucose transport deficient and complemented with the L. Mexicana glucose transporter 2. Activity is measured by DNA content using SYBR green in vitro.

Among the data in ChEMBL document CHEMBL3433997, “St. Jude Leishmania screening dataset” (2016) are inhibition values, retold here.

Each structure is given as a SMILES string.

Sequence of Solute carrier family 2, facilitated glucose transporter member 1 (Homo sapiens) (P11166 whole entry): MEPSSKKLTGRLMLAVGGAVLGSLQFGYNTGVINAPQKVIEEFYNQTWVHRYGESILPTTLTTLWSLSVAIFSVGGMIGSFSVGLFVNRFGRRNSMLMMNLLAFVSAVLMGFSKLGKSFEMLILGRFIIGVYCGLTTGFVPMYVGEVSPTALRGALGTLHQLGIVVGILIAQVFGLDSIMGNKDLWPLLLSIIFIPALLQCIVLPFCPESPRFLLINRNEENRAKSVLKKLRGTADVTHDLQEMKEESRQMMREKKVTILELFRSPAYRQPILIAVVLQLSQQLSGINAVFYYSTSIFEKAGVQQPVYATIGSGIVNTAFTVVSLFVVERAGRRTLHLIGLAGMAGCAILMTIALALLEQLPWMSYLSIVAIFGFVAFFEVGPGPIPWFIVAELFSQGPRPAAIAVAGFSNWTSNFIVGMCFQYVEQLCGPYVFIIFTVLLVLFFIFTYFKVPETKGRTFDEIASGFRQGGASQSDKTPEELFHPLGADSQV

The term inhibition denotes the change of the read-out against control, counted positive when it falls. On to `COc1ccc2ncc(F)c(CCN3CC[C@H](NCc4cc(C#N)c5c(c4)OCCO5)[C@H](O)C3)c2c1`, for which the results for the inhibition in experiment [1], in experiment [2] and in experiment [3] were 42.4%, 57.5% and 70.8%, respectively.
As for `COc1ccc(C(=O)NCc2ccc(N)nc2C)cc1Nc1ncc(-c2cccc(N(C)C)c2)cn1`, the inhibition in experiment [1] is 0.19%; in experiment [2], -1.36%; in experiment [3], 1.76%.
In the same order, the values of `CCOc1ccc2[nH]c(C)cc(=NN=Cc3cccc(F)c3)c2c1` are -0.81%, -2.04% and 0.95%.
In the same order, the values of `O=C(Nc1nccs1)c1cc(-c2cccnc2)nc2ccc(Br)cc12` are 7.77%, -0.8% and -0.59%.
Consider `CS(=O)(=O)NCCCNCc1cccc(-c2cccc(-c3nc4cc(F)ccc4[nH]3)c2)c1`, for which the results for the inhibition in experiment [1], in experiment [2] and in experiment [3] were 1.53%, 1.37% and -0.27%, respectively.
Turning to `O=S(=O)(c1c(Cl)cc(Cl)cc1Cl)N1CCCCC(c2ccc(F)c(F)c2)=N1`, the inhibition in experiment [1] is 0.21%; in experiment [2], 2.09%; in experiment [3], 1.47%.
Consider `COc1cc2nc(NCC3CCN(C(=O)c4ccc(-c5ccc(C(=O)N(C)C)cc5C)cc4)CC3)nc(N)c2cc1OC`, for which the values for the inhibition in experiment [1], in experiment [2] and in experiment [3] were 10.9%, 9.71% and 7.15%, respectively.
In the same order, the values of `CCOc1cc(C)ccc1C1CCN(CCCCNC(=O)c2cccc(-c3ccc(C(F)(F)F)cc3)c2)CC1` are 1.54%, 2.27% and 2.69%.
For `CC(=O)Nc1ccc(C(=O)Nc2cccc(-c3ccc(-c4nc5cc(C(F)(F)F)ccc5[nH]4)s3)c2)cn1`, in that order: 3.05%, 3.45% and 4.26%.
For `CCOc1cc(C(=O)NC2CCN(Cc3ccccc3)CC2)ccc1-c1nc2cc(Cl)ccc2[nH]1`, in that order: 4.1%, 5.59% and 3.09%.
With `Cc1nc(N)nc(N)c1CCCOc1ccc(Br)cc1`, the inhibition in experiment [1] is 6.19%; in experiment [2], 4.15%; in experiment [3] it was -1.62%.
For `Fc1ccc2[nH]c(-c3cccc(-c4ccc(CNCc5cnn(-c6ccccc6)n5)cc4)c3)nc2c1`, in that order: 0.4%, 1.9% and 0.03%.
In the same order, the values of `Cc1[nH]n(-c2cccc(Cl)c2)c(=O)c1-c1ccc(Cl)cc1` are -3.78%, -2.18% and -2.07%.
In the same order, the values of `CCOc1cc(C)ccc1C1CCN(CCCCNC(=O)c2ccc(-c3ccc(Cl)cn3)cc2)CC1` are 1.1%, -0.06% and -0.83%.
For the compound `Cc1ccccc1C1CCN(C2CCC(NC(=O)/C=C/c3ccc(OC(F)(F)F)cc3)CC2)CC1` (stereo not given), the inhibition in experiment [1] was -0.78%; in experiment [2], -1.35%; in experiment [3] it was 0.34%.
For `COC(=O)Cn1c2ccccc2c2c(N)c(C(=O)OC)c(C)nc21`, in that order: 0.93%, 0.97% and -0.45%.
In the same order, the values of `OC1CCCN(Cc2cccc(-c3ccc(-c4nc5cc(C(F)(F)F)ccc5[nH]4)cc3)c2)C1` (stereo not given) are 2.67%, 2.8% and 3.54%.
In the same order, the values of `CC(=O)N(C)c1ccc(C(=O)Nc2cccc(-c3cccc(-c4nc5cc(C(F)(F)F)ccc5[nH]4)c3)c2)cc1` are 8.18%, 7.82% and 5.77%.
Regarding `CC[C@H](C)CNC(=O)c1cncc(-c2cccc(CN3CCC(N4CCCC4)CC3)c2)c1`, the figures for the inhibition in experiment [1], in experiment [2] and in experiment [3] were -3.12%, 2.1% and -0.34%, respectively.
As to `Cc1ccc(NC(=O)c2cc(Br)cc(N3CCC(N(C)C)CC3)c2)cc1F`, the inhibition in experiment [1] is 7.55%; in experiment [2], 7.67%; in experiment [3], 6.75%.
As for `Cc1nn(C2CCS(=O)(=O)C2)c(C)c1C1Nc2ccccc2C(=O)N1Cc1ccc2c(c1)OCO2` (stereo not given), the inhibition is -0.66% in experiment [1], -0.19% in experiment [2] and -1.17% in experiment [3].
For `O=C(Nc1cccc(CN2CCCN(Cc3cccc(O)c3)CC2)c1)c1ccc(Cl)c(Cl)c1`, in that order: 13.9%, 12.1% and 13.8%.
As to `CC(Oc1c(C2CCN(CCCCNC(=O)c3ccc(-c4ccc(C#N)cc4)cc3)CC2)ccc2c1CCCC2)C(N)=O` (stereo not given), the results for the inhibition in experiment [1], in experiment [2] and in experiment [3] were -0.84%, 1.22% and 0.3%, respectively.
As to `CC(=O)c1ccc(N2C(=O)C3C(Cc4ccc(OC(C)(C)C)cc4)NC4(C(=O)N(Cc5ccc(C(C)(C)C)cc5)c5ccccc54)C3C2=O)cc1` (stereo not given), the values for the inhibition in experiment [1], in experiment [2] and in experiment [3] were 7.13%, 4.25% and 2.13%, respectively.
In the same order, the values of `CCOc1ccc(-c2nonc2NC(=O)c2ccc(OC(C)C)cc2)cc1OCC` are 2.72%, 1.95% and 3.68%.
For `Cc1onc(-c2c(Cl)cccc2Cl)c1C(=O)NC1=NC(C)(C)ON1c1ccccc1`, in that order: 5.88%, 5.44% and 4.86%.
In the same order, the values of `Nc1ncc(-c2ccc3nccc(-c4ccncc4)c3c2)cc1S(=O)(=O)N1CCCCC1` are 12.9%, 11.3% and 7.55%.
In the case of `O=C(c1ccc(-c2cnc3[nH]cc(-c4ccc(C(=O)N5CCOCC5)cc4)c3c2)cc1)N1CCOCC1`, the inhibition in experiment [1] was -0.49%; in experiment [2], -1.48%; in experiment [3], -1.88%.
Take `O=C(Nc1ccccc1)N(Cc1cccc(-c2ccc(CNC3CCCC3)cc2)c1)C1CCN(Cc2ccccc2)CC1`: the inhibition was determined as 5.58% in experiment [1], 4.72% in experiment [2] and 2.99% in experiment [3].
For `CCN(CC)CCNc1ccnc2ccc3ccccc3c12`, in that order: 1.6%, 6.78% and 2.97%.
In the same order, the values of `Cc1nc(-c2ccc(-c3ccc(NC(=O)c4coc5ccc(N6CC(C)N(C)C(C)C6)cc45)cc3)c(C)c2)no1` (stereo not given) are -0.52%, 0.17% and 3.28%.
In the same order, the values of `Clc1cccc(-c2nc(Nc3ccnc(-c4ccc(CN5CCOCC5)cc4)c3)c3ccccc3n2)c1` are 4.42%, 3.91% and 3.58%.
Consider `COc1ccc(C(=O)Nc2ccc3nc(N4CCCCC4)cc(C)c3c2)cc1OC`, for which the results for the inhibition in experiment [1], in experiment [2] and in experiment [3] were 1.54%, -0.36% and 0.56%, respectively.
For `Cc1cc(CNCCCCCCNCc2cccc([N+](=O)[O-])c2)ccc1O`, in that order: 10.5%, 9.56% and 9.64%.
In the same order, the values of `CN1CCc2ccc(NC(=O)Nc3ccc(Cl)c(Cl)c3)cc2C1` are 4.69%, 3.67% and 3.54%.
